Data as given in PubChem BioAssay AID602478 (National Center for Advancing Translational Sciences (NCATS), 2012).
Results filed as inconclusive are left out. Where a call stands in place of a potency, no number is given. Calls of active or inactive are those of the source. The call rests on the fitted dose curve; in most records, active means well fitted activation curve with a large enough effect; inconclusive means small, poorly fitted or top-dose-only effect; inactive means flat fitted curve, though single readings scatter.

target: Luciferin 4-monooxygenase (Photinus pyralis) (UniProt P08659); assay: FLuc inhibitory activity for the follow-up compounds in a cell-based translational read-through assay (72 hour incubation); conditions: GripTite 293 FLucUGA read-through, luminescence; series mostly up to 38.3 µM
Source text: NCGC Assay Overview: Firefly (Photinus pyralis) luciferase is one of the most commonly used transcriptional reporters. It is considered one of the more dynamically responsive reporters - that is, responsive to changes in reporter transcription - as it requires no post-translational modifications and is enzymatically active directly after protein synthesis (Wood, 1998). With no endogenous expression in mammalian cells and without the requirement of external excitation, it offers very little background signal, thus generally providing excellent signal to background for most assays. Previous profiling work to determine the prevalence of compounds that affect FLuc enzymatic activity (PubChem AID 411) identified that ~3% of the MLSMR library (then at ~72K) inhibited FLuc (Auld et al., 2008). […] Of the compounds identified in this profile that inhibited FLuc, 151 compounds were selected for further analysis, in an effort to better understand their mode of inhibiting FLuc. The assay described here was to determine the activity of the compounds in a cell-based firefly luciferase reporter gene assay originally designed to identify compounds that enchanced translational read-through of a FLuc cDNA that contained a premature stop codon (Auld et al., 2009; Auld et al., 2010). Compounds that enhance translational read-through or compounds that stabilize FLuc intracellularly are identified as active compounds in the assay.
NCGC Assay Protocol Summary: Reagents: Transient transfection of FlucUGA construct: TransFast Transfection Reagent (Promega #E2431); FLucUGA construct (refer to Auld et al., 2009) #GripTite 293 MSR Cell Line (Invitrogen #R795-07) #Complete growth media: DMEM (Invitrogen #11965), 10% HIFBS, 0.1mM MEM NEAA, 5mL/L pen-strep (of 5000U/mL stock), 600ug/mL Geneticin #Assay media: DMEM without phenol red (Invitrogen #21063), 5% charcoal-stripped HIFBS (Hyclone #SH30071.03), 0.1mM MEM NEAA In-house detection reagent: 300mM Tris-HCl, 300mM Trizma base, 300mM MgCl, 1% Triton-X100, 5mM DTT, 500uM Coenzyme A trilithium salt (Sigma #C3019),450uM ATP (Sigma #A7699), 1mM D-luciferin sodium salt monohydrate (Biosynth #L8240) Control compounds used were two known firefly luciferase inhibitors (3-(5-(3-chlorophenyl)-1,2,4-oxadiazol-3-yl)benzoic acid and 5-(2-fluorophenyl)-3-phenyl-1,2,4-oxadiazole), and DMSO. Assay Summary: Transient transfection of FlucUGA construct: Day 1: GripTite cells were plated in T175 flasks at a density of 1.75 x 10^7 cells/T175 flask in complete growth media without Geneticin and allowed to grow ON in a 37 degrees Celsius incubator. Day 2: Cells in T175 flask were transfected - with 10ug of DNA and 30uL Transfast in 12mL complete growth media without serum and without Geneticin for 4 hours at 37 degrees Celsius. After incubation, cells were trypsinized, spun down, and resuspended to a concentration of 3.3 x 10^5 cells/mL in assay media. 6uL of cells in assay buffer were dispensed at 2000cells/well (3.3 x 10^5 cells/mL) into Greiner solid-white TC-treated 1536-well plates using a Multidrop Combi (Thermo Fisher Scientific). Plates were incubated for one hour at 37 degree Celsius, 95% humidity, 5% CO2. These assay plates were then treated with 23nL of compound or DMSO using a Kalypsys pin tool, which allows for delivery of a 12-point titration of each compound to the assay plate, with a final compound concentration ranging from approximately ~38uM to 0.2nM. Assay plates were then incubated for 72 hours. After incubation, plates were washed three times with DPBS (7uL/well). After the third wash, 6uL of DPBS was added to each well. 3uL of 3X luciferase detection reagent was then added to each well using a flying reagent dispenser (FRD). After a 15 minute incubation to allow for cell lysis, luciferase activity was measured using a ViewLux CCD imager (PerkinElmer), with an average exposure time of 2-12 seconds.

Chain of Luciferin 4-monooxygenase (Photinus pyralis) (P08659 whole entry, looked up): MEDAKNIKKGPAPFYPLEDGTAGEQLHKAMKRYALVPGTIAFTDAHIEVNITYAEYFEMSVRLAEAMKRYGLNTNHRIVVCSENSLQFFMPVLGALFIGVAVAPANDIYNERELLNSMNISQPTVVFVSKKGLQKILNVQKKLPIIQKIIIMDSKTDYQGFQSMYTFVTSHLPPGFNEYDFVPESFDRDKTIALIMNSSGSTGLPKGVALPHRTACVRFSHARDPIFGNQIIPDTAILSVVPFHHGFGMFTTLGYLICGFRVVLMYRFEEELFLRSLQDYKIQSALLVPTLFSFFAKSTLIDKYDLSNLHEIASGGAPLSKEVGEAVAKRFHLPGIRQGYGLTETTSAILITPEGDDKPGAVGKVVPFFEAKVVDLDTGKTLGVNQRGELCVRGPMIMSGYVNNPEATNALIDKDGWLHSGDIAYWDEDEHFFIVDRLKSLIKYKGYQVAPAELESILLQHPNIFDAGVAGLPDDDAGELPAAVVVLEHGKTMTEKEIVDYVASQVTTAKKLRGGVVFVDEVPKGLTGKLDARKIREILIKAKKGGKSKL

For COc1ccc(CC(=O)Nc2cccc(C(=O)Nc3ccccc3C(=O)O)c2)cc1OC, which Potency is on record?
Its Potency is “inactive”.

For COc1ccc2nc(NC(=O)CCc3nc(-c4ccccc4F)no3)sc2c1, which Potency is on record?
Its Potency is “inactive”.

O=C(O)c1cccc(NC(=O)c2ccc(S(=O)(=O)c3ccccc3)cc2)c1 was tested. Which Potency did it give?
Its Potency is “inactive”.

For O=C(Nc1ccccc1C(=O)O)c1ccc(NC(=O)C2CC2)cc1, which Potency is on record?
The Potency was “inactive”.

With COc1ccc2nc(NC(=O)c3cccc(S(=O)(=O)N4CCOCC4)c3)sc2c1 as the compound, how does the Potency read?
The Potency was “inactive”.

For O=C(O)c1cccc(NC(=O)c2cccc(NC(=O)C3CCCO3)c2)c1 (stereo not given), which Potency is on record?
Its Potency is “inactive”.

How did the Potency turn out when COc1cc(C(=O)Nc2cc(C)c(O)c(-c3nc4ccccc4s3)c2)cc(OC)c1OC was run?
Its Potency is “inactive”.

How did the Potency turn out when CC(=O)Oc1ccc(C(=O)Nc2ccccc2C(=O)Nc2ccc(C(=O)O)cc2)cc1 was run?
The Potency was “inactive”.

Oc1ccc(-c2nc3ccccc3s2)c(O)c1 was tested. Which Potency did it give?
The Potency was 12.6 µM (active).

How did the Potency turn out when O=C(O)c1ccccc1NC(=O)c1ccccc1Nc1ccccc1 was run?
The Potency was “inactive”.

For O=C(Nc1ccccc1C(=O)O)c1cc(S(=O)(=O)Nc2ccccc2)ccc1Cl, which Potency is on record?
Its Potency is “inactive”.

With Cc1ccc(C(=O)O/N=C(\N)c2ccccn2)cc1 as the compound, how does the Potency read?
The Potency was 2.25 µM (active).

With COc1cc(OC)cc(C(=O)Nc2ccccc2-c2nc3ccccc3s2)c1 as the compound, how does the Potency read?
The Potency was “inactive”.

With O=C(O)c1cccc(NC(=O)c2cccc(S(=O)(=O)N3CCc4ccccc4C3)c2)c1 as the compound, how does the Potency read?
The Potency was “inactive”.

Which Potency does the source give for COc1c(C)cccc1C(=O)Nc1ccc(-c2nc3ccccc3s2)c(Cl)c1 here?
The Potency was “inactive”.

With COc1cccc(OC)c1C(=O)Nc1cccc(C(=O)Nc2cccc(C(=O)O)c2)c1 as the compound, how does the Potency read?
The Potency was “inactive”.

For O=C(Nc1ccccc1C(=O)O)c1cccc(NC(=O)c2ccccc2Br)c1, which Potency is on record?
Its Potency is “inactive”.

Which Potency does the source give for COc1ccc(NS(=O)(=O)c2cccc(C(=O)Nc3ccccc3C(=O)O)c2)cc1 here?
The Potency was “inactive”.

With COc1ccc(-c2nc3ccccc3s2)cc1O as the compound, how does the Potency read?
The Potency was 14.2 µM (active).

Which Potency does the source give for CC(C)(C)NC(=O)c1ccccc1-c1nc2ccccc2s1 here?
Its Potency is “inactive”.

For O=C(Nc1ccc(Cl)cc1-c1nc2ccccc2s1)c1ccco1, which Potency is on record?
The Potency was “inactive”.

Nc1ccc(-c2nc3cc(N)ccc3s2)cc1 was tested. Which Potency did it give?
The Potency was 22.5 µM (active).

With Nc1ccc2nc(-c3ccccc3)sc2c1 as the compound, how does the Potency read?
The Potency was 1.13 µM (active).

Which Potency does the source give for Cc1ccc(C(=O)Nc2ccc(C(=O)O)cc2)cc1S(=O)(=O)NCc1ccccc1 here?
The Potency was “inactive”.

Which Potency does the source give for O=C(O)c1cccc(NC(=O)c2cccc(S(=O)(=O)Nc3cccc(F)c3)c2)c1 here?
The Potency was “inactive”.

For O=C(O)c1cccc(NC(=O)c2ccc(Cl)c(S(=O)(=O)N3CCCCCC3)c2)c1, which Potency is on record?
Its Potency is 0.283 µM (active).

How did the Potency turn out when COc1cc(OC)cc(C(=O)Nc2ccc(-c3nc4ccccc4s3)c(C)c2)c1 was run?
Its Potency is “inactive”.

Which Potency does the source give for Cc1ccc(S(=O)(=O)N2CCN(C(=O)c3ccccc3-c3nc4ccccc4s3)CC2)c(C)c1 here?
The Potency was “inactive”.

With COc1ccccc1C(=O)Nc1ccc(C(=O)Nc2ccccc2C(=O)O)cc1 as the compound, how does the Potency read?
Its Potency is “inactive”.

How did the Potency turn out when Cc1c(NC(=O)c2cccs2)cccc1-c1nc2ccccc2s1 was run?
Its Potency is “inactive”.

How did the Potency turn out when Nc1ccc(-c2nc3ccc(N)cc3s2)cc1 was run?
The Potency was 4 µM (active).

For O=C(Nc1cccc(-c2nc3ccccc3s2)c1)C1=COCCO1, which Potency is on record?
Its Potency is “inactive”.

CCOc1ccc(C(=O)Nc2ccccc2C(=O)O)cc1 was tested. Which Potency did it give?
Its Potency is 14.2 µM (active).

Which Potency does the source give for O=C(Nc1ccccc1C(=O)O)c1cccc(S(=O)(=O)Nc2ccc(Br)cc2)c1 here?
The Potency was “inactive”.

How did the Potency turn out when COc1ccc2nc(NC(=O)CCc3ccc(OC)c(OC)c3)sc2c1 was run?
The Potency was “inactive”.

O=C(O)c1ccc(NC(=O)c2ccccc2NC(=O)c2cccc(Br)c2)cc1 was tested. Which Potency did it give?
The Potency was “inactive”.

How did the Potency turn out when Cc1cccc(NS(=O)(=O)c2cccc(C(=O)Nc3cccc(C(=O)O)c3)c2)c1 was run?
The Potency was “inactive”.

Which Potency does the source give for CC(C)CC(=O)Nc1cccc(C(=O)Nc2ccccc2C(=O)O)c1 here?
The Potency was “inactive”.

Which Potency does the source give for CN(C)S(=O)(=O)c1ccc(C(=O)Nc2cccc(C(=O)O)c2)cc1 here?
Its Potency is “inactive”.

With Nc1ccc(-c2nc3ccc(C(=O)O)cc3s2)cc1 as the compound, how does the Potency read?
Its Potency is 0.159 µM (active).
